# Hit rate of the full screen: of about 2,100 compounds, about 940 (45%) were called active. Inconclusive results (about 48%) are left out. The set was probably picked from earlier hits. The list shows a part of the results. Values without a mark were called inactive. The call rests on the fitted dose curve; in most records, active means well fitted inhibition curve with a large enough effect; inconclusive means small, poorly fitted or top-dose-only effect; inactive means no such curve, though single readings can be large or run the other way.
# Assay: Confirmatory qHTS for Inhibitors of ATXN expression; further: nearly all actives have a fitted effect of over 65% in size;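 on activity change, negative = inhibition: 0% = DMSO vehicle wells and -100% = medium-only wells without cells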
# Conditions: ATXN2-luciferase reporter cells, luminescence, 24 h; series mostly up to 57.5 µM; activity change, negative = inhibition: at the top concentration
# Source text: PI: Daniel Scoles Ph.D. University of Utah School of Medicine, Salt Lake City, Utah MLPCN Grant: NS073009 Spinocerebellar ataxia type 2 (SCA2) is a multisystem neurodegenerative disease caused by a dominantly acting mutation leading to expansion of a polyQ domain in the ataxin-2 protein (ATXN2). SCA2 patients develop progressive ataxia and later lose function in other neuronal systems. Prominent parkinsonian signs develop in some patients. Like many neurodegenerative disorders, no symptomatic or disease-modifying treatments are known. The primary objective of the proposed research is to identify compounds inhibiting ATXN2 expression and to test them for efficacy in SCA2 mouse models. We have developed a cell-based assay paired with an in vivo mouse model using identical luciferase expression constructs. This approach takes advantage of an ATXN2-luciferase transgene, with the luciferase gene flanked by the upstream and downstream portions of the ATXN2 gene. Here we describe a 5-7 dose quantitative high thoroughput screen (qHTS) for compounds lowering ATXN2 expression. We screened the NIH Molecular Libraries Small Molecule Repository (MLSMR) and NCGC's mechanistically annotated (MIPE) and drug repurposing (NPC) collections of compounds for lowering expression of an ATXN2-luciferase reporter in HEK-293 cells. The assay is a multiplexed cell viability assay to ensure target reduction in the absence of cytotoxicity. Secondary qHTS assays included a CMV-luciferase reporter expressed in HEK-293 cells as well as a biochemical assay using recombinant luciferase to detect inhibitors of the reporter enzyme. Compounds that inhibit ATXN2 expression but is not cytotoxic were selected for confirmatory and secondary screens.
# PROTOCOL TABLE (as described by Inglese J, Shamu CE and Guy RK. 2007) SEQUENCE No. (e.g., 1, 2, 3, etc.); PARAMETER (e.g., Cells, Incubation, Reagent, etc.); VALUE; DESCRIPTION. 1; Cells; 4 uL; white, solid bottom, 1536-well Greiner assay plate. 2; Incubation; 2 hr; 37 degree C in 5% humidified CO2. 3; Compounds; 23 nL; Kalypsis pintool (Wako USA) equipped with a 1536-well pin head. 4; Incubation; 24 hr; 37 degree C in 5% humidified CO2. 5; Reagent; 1 uL; Gly-Phe-7-Amino-4-trifluoromethylcoumarin. 6; Incubation; 30 min; 37 degree C in 5% humidified CO2. 7; Detection; Fluorescence; ViewLux plate reader (PerkinElmer). 8; Reagent; 3 uL; SteadyGlo luciferase solution (Promega). 9; Incubation; 5 min; room temperature. 10; Detection; Luminescence; ViewLux plate reader (PerkinElmer). NOTES (numbers refer to Sequence numbers above) 1. […] expressing ATXN2-luciferase reporter were suspended in phenol-red free DMEM and dispensed in assay plates using a Multidrop Combi dispenser (Thermo Fisher Scientific). Wells containing medium only were plated on each plate, and values were used to normalize (100% inhibition) in the luciferase and CellTiter-Fluor assays. 2. Assay plates were incubated. Evaporation was prevented by covering assay plates with metal lids containing holes to allow gas diffusion. 3. Compounds were added in a dose response manner with the final concentrations of 57, 11.4, 2.28, 0.46, 0.091, 0.018, 0.0037 uM. Vehicle-only plates, with DMSO being pin-transferred to columns 5-48, were inserted uniformly at the beginning and the end of each library to monitor and record any shifts in assay performance. 5. 125 uM Gly-Phe-7-Amino-4-trifluoromethylcoumarin (MP Biomedicals) working concentration was used at a final concentration of 25 uM. 7. To assess cell viability; the assay plates were read using the ViewLux high-throughput CCD imager (PerkinElmer), wherein single end-point fluorescence measurement was acquired (excitation 405/10; emission 540/25 nm). 8. Detection reagent SteadyGlo Luciferase (Promega) was added to the assay plate. 10. Luminescence is then measured on the ViewLux imager equipped with a clear emission filter using a 2 sec exposure. […]
# Potency means the concentration at half of the fitted maximal effect.
SMILES,Potency,"activity change, negative = inhibition [%]"
C[C@H]1[C@@H](OS(=O)(=O)O)C[C@@H]2C[C@H]([C@@H](O)c3cc(=O)[nH]c(=O)[nH]3)NC3=NC[C@H]1N32,7.94 µM (active),
COc1cc(C(=O)NN=Cc2ccc(N(CCCl)CCCl)cc2)cc(OC)c1OC,8.91 µM (active),
COc1ccc(N=Cc2c(O)n(-c3ccc(C)cc3)c(=O)[nH]c2=O)cc1,,-15.9
COc1ccc(CC2NCC(O)C2OC(C)=O)cc1 (stereo not given),0.224 µM (active),
Cc1cccc(C)c1-n1nnnc1C(c1cc2ccccc2o1)N1CCC(n2c(=O)[nH]c3ccccc32)CC1 (stereo not given),3.16 µM (active),
CC(=O)O[C@H]1[C@H]2O[C@]23[C@@H]2CC[C@]4(O)C[C@@H](O)CC[C@]4(C)C2CC[C@]3(C)[C@H]1c1ccc(=O)oc1 (stereo not given in full),0.0398 µM (active),
COc1ccc(CC2C(=O)NC(C)C(=O)N(C)C3C(=O)N(C)C(Cc4ccc(O)c(c4)Oc4ccc(cc4)C3O)C(=O)NC(C)C(=O)NC(C)C(=O)N2C)cc1 (stereo not given),0.316 µM (active),
O=C(Nc1ccc(OC(=O)N2CCCCC2)cc1)N1CCOCC1,4.47 µM (active),
CN1C2CCC1/C(=C/c1ccccn1)C(=O)/C2=C\c1ccccn1,0.398 µM (active),
CC1OC(OC2C(O)CC(OC3C(O)CC(OC4CCC5(C)C(CCC6C5CCC5(C)C(C7=CC(=O)OC7)C(O)CC65O)C4)OC3C)OC2C)CC(O)C1O (stereo not given),0.316 µM (active),
CCCCC(=O)N/N=C/c1c(O)n(CCC2=CCCCC2)c(=O)[nH]c1=O,15.8 µM (active),
CC1CC(C)CC(C)C(O)C(C#N)=CC=CCC(C2CCCC2C(=O)O)OC(=O)CC(O)C(C)C1 (stereo not given),0.501 µM (active),
C[C@]12CCC3C(CCC4=CC(O)CC[C@@]43/C=N/O)C1(O)CCC2C1=CC(=O)OC1 (stereo not given in full),0.355 µM (active),
CC(C)c1oc(=O)cc2c1[C@@H](O)[C@H]1OC(=O)[C@@]3(C)CC[C@@H](O)[C@@]2(C)C13 (stereo not given in full),3.16 µM (active),
CC(C)(C)n1nnnc1C(CCc1ccccc1)N1CCC(n2c(=O)[nH]c3ccccc32)CC1 (stereo not given),28.2 µM (active),
C[C@]12CC[C@H](O)C[C@H]1CC[C@@H]1C2CC[C@]2(C)[C@@H](C3=CC(=O)OC3)[C@@H](O)C[C@]12O (stereo not given in full),0.355 µM (active),
Cc1ccc(N2C(=O)NC(=O)/C(=C\c3cc(C)n(-c4sc5c(c4C#N)CCCC5)c3C)C2=O)cc1,10 µM (active),
O=C1NC2C(=CC(O)C(O)C2O)c2cc3c(cc21)OCO3 (stereo not given),0.199 µM (active),

SMILES,Potency,"activity change, negative = inhibition [%]"
C1=NCCc2c1[nH]c1ccccc21,3.16 µM (active),
CCC(C)N1C(=O)/C(=C\c2cnc(N(C)C)nc2)C(=O)NC1=S (stereo not given),,-13.2
CN1C(=O)NC(=O)/C(=C\C=C\c2ccccc2[N+](=O)[O-])C1=O,11.2 µM (active),
CSCCC(c1nnnn1-c1c(C)cccc1C)N1CCC2(CC1)C(=O)NCN2c1ccccc1 (stereo not given),35.5 µM (active),
CCCCCCC(=O)N/N=C/c1c(O)n(CCc2ccccc2)c(=O)[nH]c1=O,12.6 µM (active),
Oc1c(Cl)cccc1Cc1cc(Cl)cc(Cl)c1O,15.8 µM (active),
C[C@@H]1O[C@@H](O[C@@H]2C=C3CC[C@@H]4C(CC[C@]5(C)[C@@H](c6ccc(=O)oc6)CC[C@]45O)[C@@]3(C)CC2)[C@H](O)[C@H](O)[C@H]1O (stereo not given in full),0.112 µM (active),
CCCCc1ccc2[nH]cc(CCN)c2c1,3.16 µM (active),
CCC1(OC(=O)CN)C(=O)OCc2c1cc1n(c2=O)Cc2cc3ccccc3nc2-1 (stereo not given),0.0398 µM (active),
C[C@@H]1C[C@@H]([C@H](O)CC2CC(=O)NC(=O)C2)C(=O)[C@@H](C)C1,1.26 µM (active),
CN1CN(c2ccccc2)C2(CCN(CCCSc3ccccc3NC(=O)/C=C/c3ccccc3)CC2)C1=O,28.2 µM (active),
COc1cc2nc(CN3CC=C(c4ccccc4)CC3)[nH]c(=O)c2cc1OC,0.282 µM (active),
CCC1CN2CCc3cc(OC)c(OC)cc3C2CC1CC1NCCc2c1[nH]c1ccc(O)cc21 (stereo not given),0.0398 µM (active),
COC1C(O)C(C)OC(OC2CCC3(C)C(CCC4C3C(O)CC3(C)C(C5=CC(=O)OC5)CCC43O)C2)C1O (stereo not given),0.316 µM (active),
CCCCCCC(=O)N/N=C/c1c(O)n(CCCC)c(=S)[nH]c1=O,15.8 µM (active),
O=[N+]([O-])c1oc2ccc3ccccc3c2c1CCO,14.1 µM (active),
O=c1[nH]c2ccccc2n1C1CCN(C(CCc2ccccc2)c2nnnn2C2CCCC2)CC1 (stereo not given),22.4 µM (active),

# Source: PubChem BioAssay AID1745848 (National Center for Advancing Translational Sciences (NCATS), 2022)
